Data: PubChem BioAssay (EPA / NIEHS)
Calls of active or inactive are those of the source. The calls were made as follows: active = hit-call score of the fitted dose curve at least 0.9, where 1 is the maximum; inactive = score below 0.9.

System: not listed separately
Assay: ATG_M_32_CIS: Attagene CIS-FACTORIAL HepG2 Assay for M32 Transcription Factor (Internal Marker) (AID 2282949);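 also: background control marker of the multiplexed CIS panel rather than a real target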
Conditions: HepG2 Attagene cis-factorial M32 reporter, mRNA; actives raise or lower the signal
How it was run: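 Following 24 h chemical exposure of HepG2 cells transiently expressing cis-promoter reporter constructs, reporter transcript levels were determined by RT-PCR with fluorescent labelling and capillary electrophoresis, then fitted bidirectionally against DMSO.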

| Compound | outcome | AC50 |
| --- | --- | --- |
| CCCCCCCCCCCC#N | inactive |  |
| O=C(NC(=O)c1c(F)cccc1F)Nc1ccc(Oc2ccc(C(F)(F)F)cc2Cl)cc1F | inactive |  |
| CC1CCCC1.[C-]#[O+].[C-]#[O+].[C-]#[O+].[Mn] | inactive |  |
| CCCCNP(N)(N)=S | inactive |  |
| CC(=O)C=Cc1ccccc1 | inactive |  |
| CCC(=O)c1ccc(Cl)cc1 | inactive |  |
| Nc1ccccc1C(=O)Oc1ccc2ccccc2c1 | inactive |  |
| C=CC(=O)OC | inactive |  |
| CC(C)CCCCCCCOC(=O)c1ccccc1C(=O)OCCCCCCCC(C)C | inactive |  |
| N#CCNCC#N | inactive |  |
| CN(C)N | inactive |  |
| CN1C[C@H](C(=O)N[C@]2(C)O[C@@]3(O)[C@@H]4CCCN4C(=O)[C@H](Cc4ccccc4)N3C2=O)C=C2c3cccc4[nH]cc(c34)C[C@H]21 | inactive |  |
| O=[N+]([O-])C=Cc1ccccc1 | inactive |  |
| Nc1ccc(Cl)c(Cl)c1 | inactive |  |
| CCCCOP(=O)(O)OCCCC | inactive |  |
| O=C(O)CCl | inactive |  |
| CC(O)CN(CC(C)O)CC(C)O (stereo unspecified) | inactive |  |
| Nc1cc(Cl)cc(Cl)c1 | inactive |  |
| O=[N+]([O-])c1ccc(Cl)cc1 | inactive |  |

| Compound | outcome | AC50 |
| --- | --- | --- |
| Cc1ccc(C)c2ccccc12 | inactive |  |
| C=CCO | inactive |  |
| COC(=O)COc1ccc(Cl)cc1Cl | inactive |  |
| [CH3][Sn]([Cl])([Cl])[Cl] | inactive |  |
| CC(=O)c1cc2c(cc1C)C(C)(C)C(C)CC2(C)C (stereo unspecified) | inactive |  |
| Nc1ccc(-c2ccc(N)c(N)c2)cc1N | inactive |  |
| c1cc(OCC2CO2)ccc1Cc1ccc(OCC2CO2)cc1 (stereo unspecified) | inactive |  |
| C=CC(=O)OCCCCOC(=O)C=C | inactive |  |
| c1ccc2c(c1)CCCC2 | inactive |  |
| CCOC(=O)C1OC1(C)c1ccccc1 (stereo unspecified) | inactive |  |
| [Cl][Sb]([Cl])[Cl] | inactive |  |
| COc1ncc(F)c2nc(S(=O)(=O)Nc3c(F)cccc3F)nn12 | inactive |  |
| CC(C)[C@@H](C(=O)O[C@@H](C#N)c1cccc(Oc2ccccc2)c1)c1ccc(Cl)cc1 | inactive |  |
| C[C@]12CC[C@H]3[C@@H](CC[C@@]45O[C@@H]4C(O)=C(C#N)C[C@]35C)[C@@H]1CC[C@@H]2O | inactive |  |
| O=[N+]([O-])c1cc([N+](=O)[O-])c2ccccc2c1 | inactive |  |
| O=C(O)C(Br)Br | inactive |  |
| C=CC(=O)OCCO | inactive |  |
| CCCCCCCCCCCCCCCC[N+](C)(C)C |  | 25.5 µM (active) |

System: not listed separately
Assay: ATG_M_06_CIS: Attagene CIS-FACTORIAL HepG2 Assay for M06 Transcription Factor (Internal Marker) (AID 2282950)
Conditions: HepG2 Attagene CIS-FACTORIAL M06 internal marker reporter; actives raise or lower the signal
How it was run: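 Fluorescence-labelled RT-PCR products from cis-promoter reporter units, cut with HpaI and resolved by capillary electrophoresis, give the signal. Cells are human HepG2, dosed for 24 h. Serves as background control, fitted relative to DMSO.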

| Compound | outcome |
| --- | --- |
| CCCCCCCCCCCC#N | inactive |
| O=C(NC(=O)c1c(F)cccc1F)Nc1ccc(Oc2ccc(C(F)(F)F)cc2Cl)cc1F | inactive |
| CC1CCCC1.[C-]#[O+].[C-]#[O+].[C-]#[O+].[Mn] | inactive |
| CCCCNP(N)(N)=S | inactive |
| CC(=O)C=Cc1ccccc1 | inactive |
| CCC(=O)c1ccc(Cl)cc1 | inactive |
| Nc1ccccc1C(=O)Oc1ccc2ccccc2c1 | inactive |
| C=CC(=O)OC | inactive |
| CC(C)CCCCCCCOC(=O)c1ccccc1C(=O)OCCCCCCCC(C)C | inactive |
| N#CCNCC#N | inactive |
| CN(C)N | inactive |
| CN1C[C@H](C(=O)N[C@]2(C)O[C@@]3(O)[C@@H]4CCCN4C(=O)[C@H](Cc4ccccc4)N3C2=O)C=C2c3cccc4[nH]cc(c34)C[C@H]21 | inactive |
| O=[N+]([O-])C=Cc1ccccc1 | inactive |
| Nc1ccc(Cl)c(Cl)c1 | inactive |
| CCCCOP(=O)(O)OCCCC | inactive |
| O=C(O)CCl | inactive |
| CC(O)CN(CC(C)O)CC(C)O (stereo unspecified) | inactive |
| Nc1cc(Cl)cc(Cl)c1 | inactive |
| O=[N+]([O-])c1ccc(Cl)cc1 | inactive |

| Compound | outcome |
| --- | --- |
| Cc1ccc(C)c2ccccc12 | inactive |
| C=CCO | inactive |
| COC(=O)COc1ccc(Cl)cc1Cl | inactive |
| [CH3][Sn]([Cl])([Cl])[Cl] | inactive |
| CC(=O)c1cc2c(cc1C)C(C)(C)C(C)CC2(C)C (stereo unspecified) | inactive |
| Nc1ccc(-c2ccc(N)c(N)c2)cc1N | inactive |
| c1cc(OCC2CO2)ccc1Cc1ccc(OCC2CO2)cc1 (stereo unspecified) | inactive |
| C=CC(=O)OCCCCOC(=O)C=C | inactive |
| c1ccc2c(c1)CCCC2 | inactive |
| CCOC(=O)C1OC1(C)c1ccccc1 (stereo unspecified) | inactive |
| [Cl][Sb]([Cl])[Cl] | inactive |
| COc1ncc(F)c2nc(S(=O)(=O)Nc3c(F)cccc3F)nn12 | inactive |
| CC(C)[C@@H](C(=O)O[C@@H](C#N)c1cccc(Oc2ccccc2)c1)c1ccc(Cl)cc1 | inactive |
| C[C@]12CC[C@H]3[C@@H](CC[C@@]45O[C@@H]4C(O)=C(C#N)C[C@]35C)[C@@H]1CC[C@@H]2O | inactive |
| O=[N+]([O-])c1cc([N+](=O)[O-])c2ccccc2c1 | inactive |
| O=C(O)C(Br)Br | inactive |
| C=CC(=O)OCCO | inactive |
| CCCCCCCCCCCCCCCC[N+](C)(C)C | inactive |

Target: Hypoxia-inducible factor 1-alpha (Homo sapiens) (UniProt Q16665)
Sequence (Q16665 whole entry, looked up): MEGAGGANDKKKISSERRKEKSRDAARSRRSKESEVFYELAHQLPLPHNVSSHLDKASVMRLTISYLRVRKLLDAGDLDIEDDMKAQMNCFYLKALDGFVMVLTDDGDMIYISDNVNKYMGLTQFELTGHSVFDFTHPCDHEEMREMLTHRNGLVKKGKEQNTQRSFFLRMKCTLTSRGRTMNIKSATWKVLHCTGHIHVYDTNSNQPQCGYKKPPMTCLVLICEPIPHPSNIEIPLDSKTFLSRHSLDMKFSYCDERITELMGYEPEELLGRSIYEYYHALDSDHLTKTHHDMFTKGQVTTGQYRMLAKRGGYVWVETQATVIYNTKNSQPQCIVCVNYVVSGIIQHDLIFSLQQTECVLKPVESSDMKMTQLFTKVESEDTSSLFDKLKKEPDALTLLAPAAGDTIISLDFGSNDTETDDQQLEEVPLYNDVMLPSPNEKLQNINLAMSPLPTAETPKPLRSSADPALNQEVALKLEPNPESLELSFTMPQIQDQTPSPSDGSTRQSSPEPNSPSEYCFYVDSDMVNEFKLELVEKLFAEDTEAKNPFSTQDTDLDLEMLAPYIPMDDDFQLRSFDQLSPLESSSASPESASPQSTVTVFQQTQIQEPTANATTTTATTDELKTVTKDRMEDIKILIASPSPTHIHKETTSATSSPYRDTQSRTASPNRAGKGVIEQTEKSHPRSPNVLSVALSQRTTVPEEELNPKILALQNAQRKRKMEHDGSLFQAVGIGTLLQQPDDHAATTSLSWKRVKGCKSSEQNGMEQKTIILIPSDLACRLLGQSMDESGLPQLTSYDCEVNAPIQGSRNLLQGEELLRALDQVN
Assay: ATG_HIF1a_CIS: Attagene CIS-FACTORIAL HepG2 Assay for human Hypoxia Inducible Factor 1 (HIF1A) (AID 2282951)
Conditions: HepG2 Attagene cis-factorial HIF1a reporter transcription; actives raise or lower the signal
How it was run: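 In this multiplexed cell assay, HepG2 cells bearing transfected cis reporters are dosed for 24 h and reporter mRNA is read by RT-PCR plus capillary electrophoresis; signal increases and decreases are both scored against DMSO.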

| Compound | outcome | AC50 |
| --- | --- | --- |
| CCCCCCCCCCCC#N | inactive |  |
| O=C(NC(=O)c1c(F)cccc1F)Nc1ccc(Oc2ccc(C(F)(F)F)cc2Cl)cc1F | inactive |  |
| CC1CCCC1.[C-]#[O+].[C-]#[O+].[C-]#[O+].[Mn] | inactive |  |
| CCCCNP(N)(N)=S | inactive |  |
| CC(=O)C=Cc1ccccc1 | inactive |  |
| CCC(=O)c1ccc(Cl)cc1 | inactive |  |
| Nc1ccccc1C(=O)Oc1ccc2ccccc2c1 | inactive |  |
| C=CC(=O)OC | inactive |  |
| CC(C)CCCCCCCOC(=O)c1ccccc1C(=O)OCCCCCCCC(C)C | inactive |  |
| N#CCNCC#N | inactive |  |
| CN(C)N | inactive |  |
| CN1C[C@H](C(=O)N[C@]2(C)O[C@@]3(O)[C@@H]4CCCN4C(=O)[C@H](Cc4ccccc4)N3C2=O)C=C2c3cccc4[nH]cc(c34)C[C@H]21 | inactive |  |
| O=[N+]([O-])C=Cc1ccccc1 | inactive |  |
| Nc1ccc(Cl)c(Cl)c1 | inactive |  |
| CCCCOP(=O)(O)OCCCC | inactive |  |
| O=C(O)CCl | inactive |  |
| CC(O)CN(CC(C)O)CC(C)O (stereo unspecified) | inactive |  |
| Nc1cc(Cl)cc(Cl)c1 | inactive |  |
| O=[N+]([O-])c1ccc(Cl)cc1 | inactive |  |

| Compound | outcome | AC50 |
| --- | --- | --- |
| Cc1ccc(C)c2ccccc12 | inactive |  |
| C=CCO | inactive |  |
| COC(=O)COc1ccc(Cl)cc1Cl | inactive |  |
| [CH3][Sn]([Cl])([Cl])[Cl] | inactive |  |
| CC(=O)c1cc2c(cc1C)C(C)(C)C(C)CC2(C)C (stereo unspecified) |  | 2.78 µM (active) |
| Nc1ccc(-c2ccc(N)c(N)c2)cc1N | inactive |  |
| c1cc(OCC2CO2)ccc1Cc1ccc(OCC2CO2)cc1 (stereo unspecified) | inactive |  |
| C=CC(=O)OCCCCOC(=O)C=C |  | 63.6 µM (active) |
| c1ccc2c(c1)CCCC2 | inactive |  |
| CCOC(=O)C1OC1(C)c1ccccc1 (stereo unspecified) | inactive |  |
| [Cl][Sb]([Cl])[Cl] | inactive |  |
| COc1ncc(F)c2nc(S(=O)(=O)Nc3c(F)cccc3F)nn12 | inactive |  |
| CC(C)[C@@H](C(=O)O[C@@H](C#N)c1cccc(Oc2ccccc2)c1)c1ccc(Cl)cc1 | inactive |  |
| C[C@]12CC[C@H]3[C@@H](CC[C@@]45O[C@@H]4C(O)=C(C#N)C[C@]35C)[C@@H]1CC[C@@H]2O |  | 64.5 µM (active) |
| O=[N+]([O-])c1cc([N+](=O)[O-])c2ccccc2c1 | inactive |  |
| O=C(O)C(Br)Br | inactive |  |
| C=CC(=O)OCCO |  | 100 µM (active) |
| CCCCCCCCCCCCCCCC[N+](C)(C)C | inactive |  |
